Screening results as filed in PubChem.
HT1080 IDH1KD tx = qHTS for induction of synthetic lethality in tumor cells producing 2HG: qHTS for the HT-1080-IDH1KD cell line. HT-1080 IDH1 knockdown viability, ATP luminescence, 48 h. Potency, µM (top dose mostly 46.1 µM), without a hit: top-dose activity, negative = toxicity, actives largely listed as cytotoxic. 360,000 tested, 2% active;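 further: potency means the concentration at half of the fitted maximal effect; 0% = DMSO wells and -100% = cell-free medium wells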
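Cytotoxicity counter-line: IDH1KD HT-1080, 48 h, CellTiter-Glo. Curves classed by r2, magnitude and activity.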
HT1080-NT tox = qHTS for induction of synthetic lethality in tumor cells producing 2HG: qHTS for the HT-1080-NT fibrosarcoma cell line; Potency, µM (titrated, usually from 46.1 µM), inactives show at the highest dose activity, negative = less viability, most hits filed as cytotoxic; HT-1080-NT fibrosarcoma viability, CellTiter-Glo ATP luminescence, 48 h; 360,000 tested, 1.6% active;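 further: NT is the 2HG producing partner of a matched IDH1 knockdown line; potency means the concentration at half of the fitted maximal effect; 0% = DMSO-treated cells and -100% = media-only wells without cells; nearly all actives have a fitted effect of over 55% in size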
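HT-1080-NT; 750 cells/well; 5% FBS RPMI; 48 h compound, 37 degrees C; CellTiter-Glo luminescence; curve fitting and curve-class assignment.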
IL-1B inflam inh = qHTS for Inhibitors of Inflammasome Signaling: IL-1-beta AlphaLISA Primary Screen; THP-1 LPS/ATP IL-1B secretion, AlphaLISA, 16 h; hits give low values; 360,000 tested, 4.7% active; activity change, % at 57.5 µM; AID 743279, 2014; in the data active means activity change below about -50%; inconclusive means mostly about -30% to -49%
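Secreted IL-1B measured by AlphaLISA bead assay after 16 h compound exposure of THP-1 cells; compounds (final up to 57.5 uM) added 1 h before LPS (250 ng/mL) and ATP (1.25 mM) stimulation; lower signal means less secretion.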
DT40 TDP1 CPT = qHTS for Inhibitors of human tyrosyl-DNA phosphodiesterase 1 (TDP1): qHTS in cells in presence of CPT. 420,000 tested, 12% active. chicken DT40 Tdp1-/-;hTDP1 cells + 20 nM CPT, ATP luminescence, 48 h. Potency, µM (titrated, usually from 46.2 µM), for the others: top-dose activity change, negative = growth inhibition, hits mostly inhibitors; further: potency means the concentration at half of the fitted maximal effect; nearly all actives have a fitted effect of over 55% in size
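Chicken DT40 Tdp1-/- cells stably complemented with human TDP1 were seeded at 400 cells/well in medium containing 20 nM camptothecin, exposed to pin-transferred compounds, and grown at 37 °C for at least 48 hr. Viability was read as ATP luminescence.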
TDP1 cell noCPT = qHTS for Inhibitors of human tyrosyl-DNA phosphodiesterase 1 (TDP1): qHTS in cells in absence of CPT. DT40 Tdp1-/- hTDP1 cells, no CPT, ATP luminescence, 48 h. Potency, µM (doses to about 46.2 µM), for the others: at the highest dose activity change, negative = growth inhibition, hits mostly inhibitors. 420,000 tested, 15% active; further: potency means the concentration at half of the fitted maximal effect; nearly all actives have a fitted effect of over 55% in size
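Compound effects on proliferation are scored in DT40 Tdp1-/-;hTDP1 cells in the absence of CPT. ATP levels (CellTiter-Glo luminescence) are recorded after a ≥48 hr, 37 °C incubation.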
* marks the source's active call; other numbers are inactive results; i = inactive; ? = inconclusive; . = no result given. The list is not random: actives were taken first. Their share in the collection is about 19%. Unless noted, the call rests on the fitted dose curve; in most records, active means well fitted curve in the direction sought with a large enough effect; inconclusive means small, poorly fitted or top-dose-only effect, or another doubt; inactive means no such curve, though single readings can be large; an effect the other way counts as inactive or inconclusive. Unless noted, on the % scale 0 is the no-effect control and ±100 the full control effect.

SMILES	HT1080 IDH1KD tx	HT1080-NT tox	IL-1B inflam inh	DT40 TDP1 CPT	TDP1 cell noCPT
Cc1cc(C)n(-c2ncc(C#N)cn2)n1	8%	5%	8	3%	-1%
O=C(Cn1cnc2ccccc21)Nc1cccc(S(=O)(=O)N2CCCC2)c1	-16%	-6%	-13	5.8µM*	4.1µM*
O=C(NNS(=O)(=O)c1ccccc1F)c1ccccc1-n1cccc1	-2%	-1%	12	-13%	15%
Cc1ccc(NC(=O)c2ncn(CC(=O)NCc3ccc4[nH]ccc4c3)n2)cc1C	-1%	1%	-4	?	-29%
COc1ccccc1C(NC(=O)C1CCN(CCOc2ccccc2)CC1)c1ccccn1 (centres undefined)	15%	?	-12	?	?
O=C1NC(Cc2ccc(O)cc2)c2nc3cc(F)ccc3c(=O)n2-c2ncccc21 (centres undefined)	0%	-15%	5	0%	-7%
CN1CCN(c2ccccc2NC(=O)c2ccc(-c3ccc(Br)cc3)o2)CC1	2.6µM*	?	29	3.3µM*	3.3µM*
C1=Nc2ccccc2/C1=C/c1ccccc1	.	.	.	4.5µM*	13µM*
CC1CC(C)CN(CCCNC(=O)c2ccc3c(c2)NC(=O)C(N2CCCCC2)S3)C1 (centres undefined)	-19%	-28%	?	?	?
CCCCN(CCCC)c1ccc(Cn2ccc3ccccc32)cc1	.	.	.	7.9µM*	8.9µM*
NC(=O)COc1ccccc1C(=O)Nc1ccccc1	.	.	.	2%	2%
Cc1cc(C(=O)CN2C(=O)C(=O)N(Cc3ccccc3)C2=O)c(C)n1-c1ccc2c(c1)OCCO2	?	?	25	15µM*	21µM*
CNC(=O)N(O)C1N(/N=C/c2ccccc2O)C(=S)SC1(C)C (centres undefined)	7%	0%	22	5.2µM*	2.1µM*
CC(C)C[C@H]1CN([C@@H](Cc2ccccc2)CN2CCC[C@H]2CN2C(=O)C(=O)NC[C@@H]2Cc2ccc(O)cc2)C(=O)C(=O)N1CC1CCCCCC1	?	?	-89*	?	16µM*
CC(C)(C)c1nnc2sc(SCC(=O)NCc3ccco3)nn2c1=O	2%	0%	7	-18%	-6%
O=C(Cc1ccccc1Cl)c1ccccc1	1%	-6%	6	0%	-16%
COCCNC(=O)c1cn(C(C)c2ccccc2F)nn1 (centres undefined)	8%	-7%	-3	6%	2%
CCOc1ccc(CCNC(=O)c2ccc(CS(=O)Cc3ccc(Cl)cc3)o2)cc1 (centres undefined)	-11%	-4%	-8	16µM*	?
CCOC(=O)Cn1c(=O)c2c(nc(Br)n2Cc2ccc(Cl)cc2)n(C)c1=O	-12%	4%	18	13µM*	9.2µM*
O=C(CSc1nncs1)Nc1ccc2c(c1)OCO2	4%	4%	-14	7%	8%
COc1ccc(/C=C/C(=O)N/C(=C\c2ccco2)C(=O)NCCc2nc3ccccc3[nH]2)cc1	-13%	-15%	0	21µM*	18µM*
CC/C(=N\NC(=O)CNC(=O)/C=C/c1ccco1)c1ccccc1	6%	11%	12	-5%	-14%
O=C1c2cnc3nc(SCc4cccc(Cl)c4)nn3c2CC2c3ccccc3CCN12 (centres undefined)	15%	7%	20	15µM*	21µM*
CCOC(=O)C1=CC[C@@H](c2ccccc2C(F)(F)F)N(S(=O)(=O)c2ccc(C)cc2)[C@H]1c1ccc(C#N)cc1	6%	23%	-8	15µM*	13µM*
Cc1cc(C)c(C)c(S(=O)(=O)N2CCC(C(=O)NCC(c3ccccc3)N(C)C)CC2)c1C (centres undefined)	18µM*	?	?	-1%	?
SMILES	HT1080 IDH1KD tx	HT1080-NT tox	IL-1B inflam inh	DT40 TDP1 CPT	TDP1 cell noCPT
CC1CCCN(C(=O)C2CCN(c3ncnc4c3nc3n4CCCCC3)CC2)C1 (centres undefined)	0%	-7%	-3	?	23µM*
COc1ccc(OC)c(NC(=O)Nc2ccc(Cl)cc2)c1	-15%	-27%	-66*	-22%	-27%
Cc1ccc(Cl)cc1N1CCN(C(=O)CN2C(=O)CSc3c2c(C)nn3-c2ccccc2)CC1	.	.	.	?	-21%
COc1c(O)c(O)c2oc(-c3ccccc3)cc(=O)c2c1OC	-3%	-8%	-9	?	?
Cc1noc(C(=O)NCc2ccccc2)c1Cl	-2%	-7%	-4	-15%	-2%
CCOc1ccc(CCNC(=O)c2ccc(Cl)c(S(=O)(=O)N3CCOCC3)c2)cc1OCC	-6%	-10%	34	21µM*	23µM*
C/C(=N\Nc1ccccc1C(=O)O)c1ccncc1	-3%	-10%	7	-7%	-26%
CCCCCCn1c2c(c(=N)c3c1CCC3)CCC2	1.6µM*	1.6µM*	?	0.41µM*	0.26µM*
OCCC1CN(CCCc2ccccc2)CCN1Cc1ccc(F)cc1 (centres undefined)	-4%	-10%	-16	0%	-25%
CCOC(=O)c1cc(-c2ccccc2)n(CC(=O)N(C)c2ccc(OC)cc2)c1C	.	.	.	?	23µM*
COc1ccc(NC(=O)C2(C)CCN2Cc2cccc(OC)c2OC)cc1OC (centres undefined)	-1%	5%	0	?	16µM*
O=C(Nc1ccccc1Cl)C1CCN(c2nc3ccccc3nc2C(F)(F)F)CC1	.	.	.	?	-23%
O=C(CC1SC(=O)NC1=O)Nc1ccc(Cl)cc1 (centres undefined)	-10%	-4%	1	3.3µM*	9.2µM*
Cc1cc(C)cc(NC(=O)c2cccc3c2C(=O)N(C2CCCCC2)C3)c1	0%	16%	29	-2%	29%
COc1cc(/C=C2/SC(=S)NC2=O)ccc1OS(=O)(=O)c1ccc(C)cc1	?	?	-53*	?	15µM*
CCc1nc2ccc(C(=O)NCC3CCCCC3)cn2c1N(CCC(C)C)CCN(C)C	16µM*	18µM*	18	18µM*	26µM*
N#Cc1nc(COc2ccc(Br)cc2)oc1N1CCCC1	-6%	3%	-24	?	?
COc1cc2c(cc1OC)C(c1cccs1)N(C(=O)c1ccncc1)CC2 (centres undefined)	13µM*	?	0	13µM*	?
COc1ccc(/C(C)=N/NC(=O)CNC(=O)CCc2ccccc2)c(OC)c1	?	?	28	?	18µM*
CCN(c1ccccc1)S(=O)(=O)c1ccc2[nH]cc(C(=O)NCCOC)c(=O)c2c1	-9%	-10%	28	?	?
CCOC(=O)C1(Cc2ccccc2C)CCCN(C(=O)c2ccc(C(C)=O)s2)C1 (centres undefined)	0%	0%	12	?	?
COc1ccc(N2CCN(C(=O)Nc3cccc(C(F)(F)F)c3)CC2)cc1	?	-7%	-14	?	18µM*
Cc1ccc(C(=O)n2c(-c3ccccc3)cnc2SCC(=O)Nc2ccccc2)cc1	-2%	-6%	-11	-7%	?
